# Screens: PubChem BioAssay, National Center for Advancing Translational Sciences (NCATS)
# CHX counter: counter-screen hit for Shiga toxin inhibitors, cycloheximide. cell reporter, cycloheximide protein synthesis inhibition counterscreen. max response, %. hit rate 12% among 300,000. AID 2314; in the data active means max response mostly above about 13%, no sharp cut-off; inactive means mostly below about 14%; further: read at 38.3 µM for the half of the compounds with a filed dose; 0% is about no effect
# Shiga inhibitor: inhibitors of Shiga toxin in Vero cells; Vero cells, Shiga toxin protein synthesis inhibition reporter; inhibition, % at 38.7 µM; hit rate 9.2% among 290,000; in the data active means inhibition mostly above about 28%, no sharp cut-off; inactive means mostly below about 43%; further: 0% is about no effect
# Marburg entry inh: Marburg virus entry inhibition; Marburg virus pseudotyped entry inhibition, cell reporter; Potency, µM (series often up to 37.8 µM), for inactives: at the top dose activity change, negative = inhibition, hits mostly inhibitors; hit rate 1.8% among 300,000; AID 540276; calls by dose curve; tested in HEK293 cells; further: potency means the concentration at half of the fitted maximal effect; on the % scale 0 is the no-effect control and ±100 the full control effect
# LASV entry inh: Lassa virus entry inhibition; Lassa virus pseudotype entry inhibition, cell reporter; Potency, µM (top dose mostly 37.9 µM), inactives show top-dose activity change, negative = inhibition, most hits filed as inhibitors; hit rate 1.2% among 300,000; AID 540256; calls by dose curve; tested in HEK293 cells; further: potency means the concentration at half of the fitted maximal effect; on the % scale 0 is the no-effect control and ±100 the full control effect; nearly all actives have a fitted effect of over 50% in size
# * marks the source's active call; other numbers are inactive results; ? = inconclusive; nt = not tested or not shown; [ ] = another dose, or the depositor's remark. An excerpt weighted towards active compounds, which were near 12% of everything screened.
SMILES,CHX counter,Shiga inhibitor,Marburg entry inh,LASV entry inh
Cc1ccc(C)c(S(=O)(=O)NCC(=O)Nc2ccc3c(c2)OCO3)c1,-2.5,-8.9,2.9%,-0.6%
CCOC(=O)C(=O)Cc1nc2ccccc2s1,11.8*,28.8,nt,nt
O=P1(O)C=C(c2ccccc2)OC(c2ccccc2)=C1,67.2*,145.5*,?,?
Cc1cc(/C=N/NC(=O)c2ccccn2)c(C)n1-c1cccc([N+](=O)[O-])c1,50.4*,89.8*,2.5%[46.1 µM],11.8%
CCC(C)N1CCC(Oc2ccc(C(=O)NCc3ccccn3)cc2)CC1 (stereo not drawn),2.4,-11.4,?,18.5%
O=C(Nc1ccc(Cl)cc1)c1cnn2c1NC(c1ccccc1)=CC2c1ccccc1 (stereo not drawn),nt,nt,nt,15.8%[46.1 µM]
COC(=O)C1=C(C)NC2=C(C(=O)CC(C)(C)C2)C1c1cnn(C)c1C (stereo not drawn),-0.2,-6.1,-11.9%,?
COCCCNC(=O)c1ccc(-c2csc(C)n2)cc1,38.0*,89.6*,6.4%,16.5%
CCC1SC(C)C/C(=N/NC(N)=O)C1C (stereo not drawn),35.4*,17.2,?,8.3%
COc1ccccc1NC(=O)c1ccc(S(=O)(=O)NCc2ccco2)cc1,37.6*,102.9*,-11.2%[46.1 µM],-12.6%
O=C1C=C(N(CCO)Cc2ccccc2)c2ccccc2C1=O,-0.6,-12.8,?,4.47µM*
COc1ccccc1-c1coc2c(CN3CCOCC3)c(O)ccc2c1=O,-1.0,8.0,nt,nt
ClC1=C(Cl)C(Cl)(C2(Cl)C(Cl)=C(Cl)C(Cl)=C2Cl)C(Cl)=C1Cl,-15.5,-20.8,nt,nt
CCOC(=O)C(=O)N1CCC(C(=O)OCC)CC1,28.0*,28.9,-7.4%[14.2 µM],19.9%
Nc1ccc(C(=O)N/N=C/c2ccccc2)cc1,40.9*,108.4*,?,24.4%
Cc1cccc(C(=O)Nc2ccccc2SCC2CSc3nc4ccccc4c(=O)n32)c1 (stereo not drawn),3.2,7.3,0.891µM*,6.31µM*
NNc1ccc(Cl)nn1,22.4*,23.8,0.5%[46.1 µM],4.2%
CCC(C(=O)OCC(=O)Nc1cc(C)ccc1OC)c1ccccc1 (stereo not drawn),26.0*,32.1,-5.0%[46.1 µM],?
O=C(NCc1cc(C(F)(F)F)ccc1F)C1CCC(=O)N(C2CCCCCC2)C1 (stereo not drawn),1.6,-7.8,nt,nt
COc1ccc(C2=CC(c3ccc(OC)c(OC)c3)NC(=S)N2)cc1 (stereo not drawn),-0.5,-19.9,-13.2%[46.1 µM],0.0%
COc1ccc(/C=C/C(=O)N2CCCc3ccccc32)cc1,51.7*,74.1*,7.1%,?
CCN1c2ccccc2-c2nc3ccccc3n2C1c1cccs1 (stereo not drawn),6.7,14.3,?,5.9%
C=CCc1ccc(OCCOCCN(C)C)c(OC)c1,-2.7,-2.8,-1.2%,-1.2%
Cc1cc(C)cc(C(=O)NCC(=O)NCc2ccc(S(N)(=O)=O)cc2)c1,-0.1,17.8,?,9.9%[46.1 µM]
CCOC(=O)CSc1nc(N)c(C#N)c(-c2cccs2)c1C#N,10.0,-23.7,?,24.9%
SMILES,CHX counter,Shiga inhibitor,Marburg entry inh,LASV entry inh
CCc1nc2nc(C)cc(Nc3cc(Cl)ccc3C)n2n1,nt,nt,-1.2%[46.1 µM],0.4%[46.1 µM]
O=C(O)CNC(=O)c1ccc(NC(=O)/C(=C/c2ccccc2)NC(=O)c2ccco2)cc1,1.6,9.6,?,?
NC(=O)c1ccc(NCCc2ccccc2)c([N+](=O)[O-])c1,15.5*,9.7,nt,nt
CCOC(=O)C1(Cc2cccc(OC)c2)CCN(Cc2ccc(OC)c(OC)c2)CC1,16.7,-5.5,4.47µM*,?
COc1ccc(C2C(=O)NN=C2C)cc1 (stereo not drawn),nt,nt,?,10.4%
Cc1ccc(NC(=O)/C(=C/c2cccc([N+](=O)[O-])c2)NC(=O)C2CCCCC2)cc1,-0.6,-5.2,-1.6%,16.7%
CCC12CN3CC(CC)(CN(C1)C3c1c(C)[nH]c(=O)[nH]c1=O)C2=O (stereo not drawn),nt,nt,-2.4%[46.1 µM],-19.2%[46.1 µM]
CCOC(=O)N1CCC(NC(=O)c2ccc3c(Cl)c4c(nc3c2)CCCC4)CC1,-2.3,-13.0,?,?
COc1ccc(-c2noc(-c3ccc(NC(C)c4ccccc4)c([N+](=O)[O-])c3)n2)cc1OC (stereo not drawn),nt,nt,-19.4%[46.1 µM],-2.4%[46.1 µM]
CCOc1ccc(NC(=O)Nc2ccc(Br)cn2)cc1,13.3,19.9,?,7.3%[46.1 µM]
O=C(CCc1ccccc1O)N/N=C/c1ccc(Sc2cccc3cccnc23)o1,6.5,25.4,?,-13.1%
CCC(C)N(CCNC(=O)c1ccc2c(c1)NC(=O)c1ccccc1S2)C1CCCCC1 (stereo not drawn),-4.1,-3.3,?,3.16µM*
COc1cc(C(=O)N/N=C/c2ccc(OC(=O)c3cccc(C)c3)cc2)ccc1O,11.1,2.8,-7.9%,-7.1%
